Data: PubChem BioAssay (NCI)
Compounds without any hit were thinned out: in the full panel of roughly 79,000, 15% have a hit. Activity calls are given as the source filed them. No stated cut-off is given here; in the data, active means growth inhibition above about 70%; inactive means the rest.

How the values were obtained:
[1] = NCI Yeast Anticancer Drug Screen. Data for the rad52 strain (AID 147);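 further: 0% = growth of vehicle-treated control cultures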; details: S. cerevisiae rad52 mutant growth inhibition, stronger effect = higher value
How it was run: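 Vehicle-treated cultures served as the reference for growth inhibition of compound-exposed yeast bearing a DNA repair mutation.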

[2] = NCI Yeast Anticancer Drug Screen. Data for the wt1 strain (AID 149);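 further: 0% = growth of vehicle-treated wt1 cultures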; details: S. cerevisiae wt1 strain (SPY 50644) growth inhibition, stronger effect = higher value
How it was run: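 Each compound is tested on wt1 yeast and the loss of growth versus vehicle gives the inhibition value.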

[3] = NCI Yeast Anticancer Drug Screen. Data for the rad50EPP+ strain (AID 151);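 further: 0% = growth of vehicle-treated control cultures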; details: S. cerevisiae rad50 mutant strain, stronger effect = higher value
How it was run: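 In this screen, rad50EPP+ yeast were exposed to compounds. Growth inhibition was scored against vehicle-treated controls.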

[4] = NCI Yeast Anticancer Drug Screen. Data for the mgt1 strain (AID 153); details: S. cerevisiae mgt1 mutant growth inhibition, stronger effect = higher value
How it was run: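 mgt1 strain exposed; growth vs vehicle control recorded as inhibition.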

[5] = NCI Yeast Anticancer Drug Screen. Data for the rad50 strain (AID 155);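 further: 0% = growth of vehicle-only cultures of the same strain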; details: S. cerevisiae rad50 strain growth inhibition, stronger effect = higher value
How it was run: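 Vehicle-treated cultures provide the reference for the growth inhibition reported for compound-exposed, repair-deficient yeast.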

[6] = NCI Yeast Anticancer Drug Screen. Data for the mec2-1 strain (AID 157); details: S. cerevisiae mec2-1 strain, stronger effect = higher value
How it was run: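 Vehicle-treated cultures served as reference for growth inhibition of compound-exposed mec2-1 yeast.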

[7] = NCI Yeast Anticancer Drug Screen. Data for the rad14 strain (AID 159);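 further: 0% = growth of vehicle-treated control cultures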; details: S. cerevisiae rad14 strain growth inhibition, stronger effect = higher value
How it was run: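 Inhibition of growth is reported for a repair-deficient yeast mutant following compound treatment, calculated relative to cultures that received vehicle.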

[8] = NCI Yeast Anticancer Drug Screen. Data for the sgs1 mgt1 strain (AID 161);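 further: 0% = growth of cultures given vehicle only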; details: S. cerevisiae sgs1 mgt1 strain, stronger effect = higher value
How it was run: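 Test agents were incubated with a DNA-repair-mutant yeast strain. Growth was then read and compared against vehicle-treated controls.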

[9] = NCI Yeast Anticancer Drug Screen. Data for the CLN2oe strain (AID 163);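 further: 0% = growth of vehicle-only control cultures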; details: S. cerevisiae CLN2oe strain, stronger effect = higher value
How it was run: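 Inhibition relative to vehicle-treated yeast is reported. Cells: strain with genetic alteration in cell-cycle control, grown with compound.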

[10] = NCI Yeast Anticancer Drug Screen. Data for the cln2 rad14 strain (AID 165);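 further: 0% = growth equal to vehicle treated cultures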; details: S. cerevisiae cln2 rad14 strain, stronger effect = higher value
How it was run: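 Each compound was tested on cln2 rad14 yeast. Inhibition of growth was calculated against vehicle-exposed controls.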

[11] = NCI Yeast Anticancer Drug Screen. Data for the bub3 strain (AID 167); details: S. cerevisiae bub3 mutant strain, stronger effect = higher value
How it was run: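 Mutant yeast screening strain plus compound; vehicle-treated cultures serve as the 0% inhibition reference.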

[12] = NCI Yeast Anticancer Drug Screen. Data for the wt2 strain (AID 169); details: S. cerevisiae wt2 strain growth inhibition, stronger effect = higher value
How it was run: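 Inhibition of yeast growth was determined after compound treatment, normalised to controls receiving only vehicle.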

[13] = NCI Yeast Anticancer Drug Screen. Data for the mlh1 strain (AID 171);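 further: 0% = growth of vehicle-treated control cultures of the same strain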; details: S. cerevisiae mlh1 strain growth inhibition, stronger effect = higher value
How it was run: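 Vehicle-normalised growth inhibition of a repair- or checkpoint-altered yeast strain following compound treatment.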

[14] = NCI Yeast Anticancer Drug Screen. Data for the sgs1 strain (AID 173);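 further: 0% = growth of vehicle-only control cultures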; details: S. cerevisiae sgs1 mutant, stronger effect = higher value
How it was run: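 Screen format: yeast with repair or checkpoint alterations, compound exposure, growth read relative to vehicle.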

[15] = NCI Yeast Anticancer Drug Screen. Data for the mlh1 rad18 strain (AID 175); details: S. cerevisiae mlh1 rad18 strain growth inhibition, stronger effect = higher value
How it was run: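 Vehicle-treated cultures served as the reference for growth inhibition in a yeast strain carrying DNA damage repair alterations exposed to each compound.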

[16] = NCI Yeast Anticancer Drug Screen. Data for the rad18 strain (AID 177); details: S. cerevisiae rad18 mutant growth inhibition, stronger effect = higher value
How it was run: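 Test articles were incubated with altered yeast defective in DNA damage repair. Results are given as inhibition of growth versus vehicle.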

[17] = at 5.0 µM (retest, dose inferred, filed as 0.5)
[18] = at 50.0 µM (retest, dose inferred, filed as 5.0)

Measured: growth inhibition

N#CC1=C(N)N(/N=C/c2ccccc2)C(c2ccccc2)C1(C#N)C#N (stereo unspecified)
active: [1]; at 11.0 µM 78% | [1]; at 33.0 µM 90% | [1]; at 100.0 µM 84% | [4]; at 11.0 µM 84% | [4]; at 33.0 µM 96% | [4]; at 100.0 µM 95% | [5]; at 33.0 µM 90% | [5]; [18] 83% | [5]; at 100.0 µM 87% | [6]; at 11.0 µM 72% | [6]; at 33.0 µM 91% | [6]; [18] 87% | [6]; at 100.0 µM 87% | [7]; at 33.0 µM 89% | [7]; at 100.0 µM 90% | [8]; [18] 76% | [8]; at 50.0 µM 76.6% | [9]; at 33.0 µM 88% | [9]; at 100.0 µM 93% | [11]; at 11.0 µM 77% | [11]; at 33.0 µM 93% | [11]; [18] 88% | [11]; at 100.0 µM 95% | [12]; at 11.0 µM 94% | [12]; at 33.0 µM 86% | [12]; at 100.0 µM 87% | [13]; at 11.0 µM 79% | [13]; at 33.0 µM 95% | [13]; at 100.0 µM 93% | [14]; at 11.0 µM 80% | [14]; at 33.0 µM 93% | [14]; at 100.0 µM 95% | [15]; [18] 89% | [16]; at 11.0 µM 81% | [16]; at 33.0 µM 89% | [16]; at 100.0 µM 89%
inactive: [1]; at 1.2 µM 15% | [1]; at 3.7 µM 41% | [2]; at 1.2 µM 12% | [2]; at 3.7 µM 12% | [2]; at 11.0 µM 10% | [2]; at 33.0 µM 55% | [2]; at 100.0 µM 58% | [3]; at 1.2 µM 20% | [3]; at 3.7 µM 14% | [3]; at 11.0 µM 8% | [3]; at 33.0 µM 23% | [3]; at 100.0 µM 5% | [4]; at 1.2 µM 8% | [4]; at 3.7 µM 33% | [5]; at 1.2 µM 5% | [5]; at 3.7 µM 17% | [5]; [17] 16% | [5]; at 11.0 µM 66% | [5]; at 50.0 µM 39.9% | [6]; at 1.2 µM 9% | [6]; at 3.7 µM 31% | [6]; [17] 4% | [6]; at 50.0 µM 58.5% | [7]; at 1.2 µM 4% | [7]; at 3.7 µM 19% | [7]; at 11.0 µM 45% | [8]; [17] 5% | [9]; at 1.2 µM 25% | [9]; at 3.7 µM 40% | [9]; at 11.0 µM 64% | [10]; [17] -4% | [10]; [18] 46% | [10]; at 50.0 µM 45.7% | [11]; at 1.2 µM 9% | [11]; at 3.7 µM 21% | [11]; [17] 13% | [11]; at 50.0 µM 65.7% | [12]; at 1.2 µM -9% | [12]; at 3.7 µM 51% | [13]; at 1.2 µM 13% | [13]; at 3.7 µM 27% | [14]; at 1.2 µM 15% | [14]; at 3.7 µM 41% | [15]; [17] 14% | [15]; at 50.0 µM 63.5% | [16]; at 1.2 µM 3% | [16]; at 3.7 µM 22%

Oc1cccc2cc(Cl)cnc12
active: [1]; at 33.0 µM 96% | [1]; at 100.0 µM 97% | [2]; at 33.0 µM 96% | [2]; at 100.0 µM 98% | [3]; at 11.0 µM 94% | [3]; at 33.0 µM 98% | [3]; at 100.0 µM 97% | [4]; at 33.0 µM 97% | [4]; at 100.0 µM 98% | [5]; at 33.0 µM 96% | [5]; at 50.0 µM 90.7% | [5]; at 100.0 µM 97% | [6]; at 33.0 µM 97% | [6]; at 50.0 µM 92.8% | [6]; at 100.0 µM 98% | [7]; at 33.0 µM 97% | [7]; at 100.0 µM 98% | [8]; [18] 99% | [8]; at 50.0 µM 91.7% | [9]; at 33.0 µM 95% | [9]; at 100.0 µM 94% | [10]; [18] 98% | [10]; at 50.0 µM 88.7% | [11]; at 33.0 µM 96% | [11]; [18] 99% | [11]; at 50.0 µM 91.8% | [11]; at 100.0 µM 97% | [12]; at 33.0 µM 96% | [12]; at 100.0 µM 98% | [13]; at 33.0 µM 96% | [13]; at 100.0 µM 97% | [14]; at 33.0 µM 97% | [14]; at 100.0 µM 98% | [15]; at 50.0 µM 91.2% | [16]; at 33.0 µM 96% | [16]; at 100.0 µM 97%
inactive: [1]; at 1.2 µM -5% | [1]; at 3.7 µM 5% | [1]; at 11.0 µM 49% | [2]; at 1.2 µM -28% | [2]; at 3.7 µM -39% | [2]; at 11.0 µM 20% | [3]; at 1.2 µM -11% | [3]; at 3.7 µM -2% | [4]; at 1.2 µM -18% | [4]; at 3.7 µM -22% | [4]; at 11.0 µM 3% | [5]; at 1.2 µM -29% | [5]; at 3.7 µM -13% | [5]; [17] 37% | [5]; at 11.0 µM 37% | [5]; [18] 65% | [6]; at 1.2 µM -56% | [6]; at 3.7 µM -56% | [6]; [17] 38% | [6]; at 11.0 µM 6% | [6]; [18] 69% | [7]; at 1.2 µM -27% | [7]; at 3.7 µM -13% | [7]; at 11.0 µM 28% | [8]; [17] -13% | [9]; at 1.2 µM 5% | [9]; at 3.7 µM 8% | [9]; at 11.0 µM 45% | [10]; [17] 49% | [11]; at 1.2 µM -21% | [11]; at 3.7 µM -8% | [11]; [17] 55% | [11]; at 11.0 µM 20% | [12]; at 1.2 µM -31% | [12]; at 3.7 µM -26% | [12]; at 11.0 µM 1% | [13]; at 1.2 µM -22% | [13]; at 3.7 µM -42% | [13]; at 11.0 µM 3% | [14]; at 1.2 µM -47% | [14]; at 3.7 µM -43% | [14]; at 11.0 µM 46% | [15]; [17] 44% | [15]; [18] 50% | [16]; at 1.2 µM -11% | [16]; at 3.7 µM -4% | [16]; at 11.0 µM 60%
